# In the library only some 21% were active in any assay of this set; here they are far more common.
# Pf growth 48h = inhibits P. falciparum growth in the first generation, 48 h; Potency, µM (doses to about 28.7 µM), without a hit: at the highest dose activity change, negative = inhibition, hits mostly inhibitors; P. falciparum luciferase growth in erythrocytes, 48 h; 310,000 compounds, 5.9% hits; AID 504832; further: potency means the concentration at half of the fitted maximal effect; on the % scale 0 is the no-effect control and ±100 the full control effect
#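 Here the parasites carry a stable luciferase gene and grow inside erythrocytes in Albumax-based RPMI medium with compound for one erythrocytic cycle. Activity is scored as loss of luminescent signal.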
# Shiga inhibitor = Shiga toxin inhibition. inhibition, % at 38.7 µM. Vero cells, Shiga toxin protein synthesis inhibition reporter. AID 2315. 290,000 compounds, 9.2% hits; in the data active means inhibition mostly above about 28%, no sharp cut-off; inactive means mostly below about 43%; further: 0% is about no effect
# HCV inh = blocks hepatitis C virus. Huh7.5.1 HCVcc-Cre infection, luciferase reporter, 44 h. Potency, µM (series often up to 41.8 µM), for the others: at the highest dose activity change, negative = inhibition, actives largely listed as inhibitors. 340,000 compounds, 3.4% hits. AID 651820; further: potency means the concentration at half of the fitted maximal effect; on the % scale 0 is the no-effect control and ±100 the full control effect
#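 Whole-lifecycle infectious HCVcc-Cre system; cells 1,000/well, compound then virus (~0.5 moi) added 4 h after plating, 44 h culture. Luciferase read 15 sec following 15 min substrate incubation, room temp.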
# HCMV antiviral = inhibitors of human cytomegalovirus | activity change, negative = inhibition, % at 57.5 µM | AID 1259415 | HFF cells, HCMV-luciferase reporter, 72 h; active compounds read low | 410,000 compounds, 4.5% hits; in the data active means activity change below about -60%; inconclusive means no clear call, values can overlap the other calls; inactive means above about -39%; further: on the % scale 0 is the no-effect control and ±100 the full control effect
#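 Human foreskin fibroblasts infected with luciferase-reporter HCMV at MOI 1 PFU/cell, compounds at two doses. Luciferase measured 72 h post infection; normalized to buffer-only basal and Salinomycin (10uM) controls.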
# CHX counter = counter-screen hit for Shiga toxin inhibitors, cycloheximide; cell reporter, cycloheximide protein synthesis inhibition counterscreen; max response, %; 300,000 compounds, 12% hits; in the data active means max response mostly above about 13%, no sharp cut-off; inactive means mostly below about 14%; further: read at 38.3 µM for the half of the compounds with a filed dose; 0% is about no effect
# Pf growth 96h = P. falciparum growth inhibition at 96 hour, primary screen for plastid delayed-death inhibitors; P. falciparum luciferase reporter growth, 96 h; Potency, µM (series often up to 28.7 µM), inactives show at the highest dose activity change, negative = inhibition, hits mostly inhibitors; 320,000 compounds, 6.9% hits; further: potency means the concentration at half of the fitted maximal effect; on the % scale 0 is the no-effect control and ±100 the full control effect
#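 Plates of compound plus infected erythrocytes (2% hematocrit, 0.05% parasitemia final) incubate 96 hours, 37 C, 5% CO2. Detection reagent added; reduced luminescence from the parasites' luciferase reporter flags inhibition.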
# Numbers without * were called inactive; ? = inconclusive; . = no result shown; [ ] = dose if it differs, or a comment. Unless noted, the call rests on the fitted dose curve; in most records, active means well fitted inhibition curve with a large enough effect; inconclusive means small, poorly fitted or top-dose-only effect, or another doubt; inactive means no such curve, though single readings can be large or run the other way.
SMILES,Pf growth 48h,Shiga inhibitor,HCV inh,HCMV antiviral,CHX counter,Pf growth 96h
CC(OC(=O)c1cnccn1)C(=O)c1ccccc1 (stereo unspecified),2.4%,.,8.3%,-24.6,.,-1.8%
O=S(=O)(/N=C/c1c(O)ccc2ccccc12)c1ccccc1,0.0%,18.2,1.0%,5.3,11.1*,0.0%
Cc1nc(NCc2ccco2)c2c3c(sc2n1)CCC3,-12.9%,-7.2,-15.1%,-70.3*,-2.4,-4.1%
O=C1CCCc2ccccc2N1Cc1cccc(F)c1,-2.7%,17.3,5.9%,?,8.3,-3.0%
CC(C)(C)OC(=O)N(CCc1ccccc1)Cc1cccc(OCc2cccc(NC(=O)C3CCCC3)c2)c1,.,.,-61.7%,-16.3,.,.
O=C(CN1CCOCC1)Nc1ccccc1F,4.1%,.,?,30.3,-1.7,0.0%
Cc1ccc2c(c1C)-c1c(ccc(C)c1C)C(=O)C2=O,.,.,11.2µM*,-96.3*,.,.
Cc1ccc(Cl)c(NC(=O)COC(=O)c2cc[n+]([O-])cc2)c1Cl,.,.,15.7%,33.7,.,.
Cc1ccc(C2NC(=O)c3ccccc3N2)s1 (stereo unspecified),104.2%,47.7*,-4.8%,33.5,29.6*,?
C=CCOc1ccccc1OC[C@H](O)CNC(C)C,-25.3%[12.8 µM],.,.,.,.,?
Cc1cccc(NC(=O)COC(=O)c2cc(C)n(C3CC3)c2C)c1,9.28µM*,.,-26.0%,-3.5,.,?
Cc1c(C(=O)OCC(=O)Nc2ccc(N3CCOCC3)cc2)oc2ccccc12,-9.6%,.,-13.9%,-12.8,.,13.9%
O=C(O)c1ccc(N=Cc2c(O)ccc3ccccc23)cc1,-9.9%,.,-8.0%,14.5,1.6,?
CCCCCN1C(C(=O)c2ccccc2)=C(NC(C)=O)c2ccccc2S1(=O)=O,.,.,.,-70.0*,.,.
CCCCn1c(N)c(N(C)C(=O)c2ccc(OCC3CCCO3)cc2)c(=O)[nH]c1=O (stereo unspecified),-16.1%,.,6.0%,2.4,.,-21.8%
OCCC1CN(Cc2cccn2-c2ccccn2)CCN1Cc1ccccc1 (stereo unspecified),43.5%,-15.5,14.5%,-26.5,0.8,?
CC(C)NCC(O)COc1cccc2[nH]ccc12 (stereo unspecified),-2.7%,25.9,.,.,-2.9,0.849µM*
COc1ccc(/C=C2\CCc3ccccc3C2=O)cc1CN1CCOCC1,-0.7%,93.7*,-23.8%,-11.7,30.1*,-24.9%
O=C(OCC(=O)N1CCOCC1)c1cccc(F)c1,98.0%,93.6*,21.4%,-15.1,47.9*,101.4%
C=C1CCC[C@]2(C)C[C@H]3OC(=O)C(CNCC(OC)OC)[C@H]3CC12 (stereo partly specified),-0.1%,-7.0,3.5%,-30.2,-5.1,-1.9%
COc1ccccc1C(=O)NNC(=O)c1cccc([N+](=O)[O-])c1,122.5%,60.6*,13.1%,7.7,32.3*,235.6%
CCC1CCCCN1C(=O)CCc1nnc(C2CCCCC2)o1 (stereo unspecified),-7.2%,66.2*,11.4%,-22.2,47.0*,?
Cc1ccnc(NC(=O)CCNC(=O)c2ccc(Cl)cc2)c1,-8.0%,-13.6,18.9%,34.5,-0.5,?
COc1ccc(-c2cnnc(N/N=C/c3ccc(-c4ccc([N+](=O)[O-])cc4)o3)n2)cc1,2.94µM*,20.6,-29.7%,-27.3,0.9,8.2%
CCCCCC[n+]1c(-c2ccccc2)csc1Nc1ccccc1,3.29µM*,-5.9,5.3%,-28.9,-6.9,?
SMILES,Pf growth 48h,Shiga inhibitor,HCV inh,HCMV antiviral,CHX counter,Pf growth 96h
CCCCOc1ccc(C2CC(=O)N(C)C2=O)cc1 (stereo unspecified),41.9%,31.7*,8.2%,1.1,20.5*,73.3%
NC(Cc1ccc(O)cc1)C(=O)NN=Cc1ccccc1O (stereo unspecified),.,.,.,21.0,.,.
O=C(NNC(=O)c1ccccn1)c1cccc([N+](=O)[O-])c1,13.1µM*,8.2,-28.9%,-27.9,8.4,16.6%
CC1C(=O)N2CCCc3cc(NC(=O)COc4ccccc4)cc1c32 (stereo unspecified),-0.4%,.,?,38.7,.,37.7%
CCc1ccccc1NC(=O)Cn1cc2c(n1)CCC(C)C2 (stereo unspecified),.,.,.,13.1,.,.
CC(=O)c1ccc(OC(C)c2nc3ccccc3s2)cc1 (stereo unspecified),59.2%,74.6*,-18.0%,59.6,30.2*,-17.5%
CC(=O)c1ccc(OCCn2c(SCC(=O)O)nc3ccccc32)cc1,-14.6%,-5.5,18.2%,-17.1,-3.6,?
COc1ccc(/C=C2\C(=O)OCc3cc(OC)c(OC)cc32)cc1OC,?,-20.4,-11.7%,37.0,-5.1,0.0%
O=C(Nc1ccon1)c1ccc(Cl)s1,61.5%,14.9,3.8%,16.9,14.9*,11.6%
CCc1ccc(C(=O)C(C)OC(=O)CNS(=O)(=O)c2ccc(C)cc2)cc1 (stereo unspecified),37.2%,.,15.5%,-7.3,.,37.8%
CSc1nc2sc(-c3ccccc3)cc2c(=O)n1N,99.2%,48.2,-4.1%,140.2,22.0*,354.4%
N#Cc1ccc(OCC(=O)N(C2CCCCC2)C2CCS(=O)(=O)C2)cc1 (stereo unspecified),8.1%,.,0.2%,-13.5,.,-31.0%
Cc1ccc2c(c1)C(c1ccncc1)=NNC(c1ccccc1)=N2,-19.0%,103.4*,2.0%,11.2,50.1*,?
Oc1c(Br)cc(Br)cc1Oc1ccc(Br)cc1Br,?,19.4,-19.5%[8.37 µM],.,-3.8,14.7µM*
C[C@@H]1O[C@@H](Oc2c(-c3cc(O)c(O)c(O)c3)oc3cc(O)cc(O)c3c2=O)[C@H](O)[C@H](O)[C@H]1O,13.1µM*,-7.4,0.1%[8.37 µM],38.8,-14.7,?
C=C1CCC[C@]2(C)C[C@H]3OC(=O)C(CNC(C)CCCC(C)C)[C@H]3CC12 (stereo partly specified),.,-9.8,?,-67.6*,-2.9,?
CC(C)c1ccc(OCC(=O)NC2CCCC2)cc1,?,63.0*,9.7%,22.1,34.1*,-5.8%
COc1ccc(/C=N\NC(=O)c2sccc2C)cc1Cn1nc(C)cc1C,?,104.5*,?,83.9,42.3*,?
Oc1ccc(C=Nc2ccccc2-c2nc3ccccc3[nH]2)c(O)c1,115.7%,51.5,?,8.2,13.1*,17.7%
Cc1ccc(-n2c(C)nc3c(cnn3-c3ccc(F)cc3)c2=O)cc1,-25.4%,-4.0,?,-83.4*,-0.5,12.1%
COc1cc(-c2nc(CN(C)C(C)c3ccncn3)c(C)o2)ccc1F (stereo unspecified),?,-4.0,-12.1%,3.0,-2.7,34.4%
CCOC(=O)c1sc(=NC(=O)c2cc(OC)c(OC)c(OC)c2)n(C)c1C,-6.9%,-12.4,-3.9%,?,-0.3,?
CC(C)[N+]1(C)[C@@H]2CC[C@@H]1CC(OC(=O)C(CO)c1ccccc1)C2 (stereo partly specified),-3.8%,.,4.6%,-19.7,.,22.7%
Cc1ccc2c(c1)c1c3n2CCN(CCC(=O)O)C3CCC1 (stereo unspecified),28.1%,-7.8,23.9%,19.9,-2.7,-25.8%
CC1CCCc2sc3nc(NCc4ccco4)n4ncnc4c3c21 (stereo unspecified),?,55.4,?,19.3,23.5*,-2.1%
